Source: PubChem BioAssay (NCI)
This is part of a sample that, as a whole, favours compounds with a hit. Of some 79,000 tested, about 15% had one in any assay. Active and inactive are the calls of the source. Cut-off read from the data, not from the text of the source: active = growth inhibition above about 70%; inactive = the rest.

Key:
[1] = NCI Yeast Anticancer Drug Screen. Data for the rad52 strain (AID 147);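 note: 0% = growth of vehicle-treated control cultures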; details: S. cerevisiae rad52 mutant growth inhibition, stronger effect = higher value
How it was run: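 Vehicle-treated cultures served as the reference for growth inhibition of compound-exposed yeast bearing a DNA repair mutation.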

[2] = NCI Yeast Anticancer Drug Screen. Data for the wt1 strain (AID 149);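 note: 0% = growth of vehicle-treated wt1 cultures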; details: S. cerevisiae wt1 strain (SPY 50644) growth inhibition, stronger effect = higher value
How it was run: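 Readout: yeast growth inhibition, normalised to vehicle controls, in the wt1 strain exposed to test compounds.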

[3] = NCI Yeast Anticancer Drug Screen. Data for the mgt1 strain (AID 153); details: S. cerevisiae mgt1 mutant growth inhibition, stronger effect = higher value
How it was run: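 mgt1 strain exposed; growth vs vehicle control recorded as inhibition.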

[4] = NCI Yeast Anticancer Drug Screen. Data for the rad50 strain (AID 155);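 note: 0% = growth of vehicle-only cultures of the same strain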; details: S. cerevisiae rad50 strain growth inhibition, stronger effect = higher value
How it was run: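 Compounds were tested on a yeast strain with an engineered DNA damage repair alteration; the reported value is growth inhibition normalised to vehicle treatment.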

[5] = NCI Yeast Anticancer Drug Screen. Data for the mec2-1 strain (AID 157); details: S. cerevisiae mec2-1 strain, stronger effect = higher value
How it was run: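 Vehicle-treated cultures served as reference for growth inhibition of compound-exposed mec2-1 yeast.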

[6] = NCI Yeast Anticancer Drug Screen. Data for the rad14 strain (AID 159);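 note: 0% = growth of vehicle-treated control cultures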; details: S. cerevisiae rad14 strain growth inhibition, stronger effect = higher value
How it was run: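 Compound-treated yeast with a defined DNA-repair lesion; growth inhibition normalised to vehicle-treated cultures.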

[7] = NCI Yeast Anticancer Drug Screen. Data for the sgs1 mgt1 strain (AID 161);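 note: 0% = growth of cultures given vehicle only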; details: S. cerevisiae sgs1 mgt1 strain, stronger effect = higher value
How it was run: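 Mutant yeast exposed to compound; growth scored against vehicle-only wells.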

[8] = NCI Yeast Anticancer Drug Screen. Data for the CLN2oe strain (AID 163);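 note: 0% = growth of vehicle-only control cultures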; details: S. cerevisiae CLN2oe strain, stronger effect = higher value
How it was run: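 Inhibition relative to vehicle-treated yeast is reported. Cells: strain with genetic alteration in cell-cycle control, grown with compound.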

[9] = NCI Yeast Anticancer Drug Screen. Data for the cln2 rad14 strain (AID 165);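 note: 0% = growth equal to vehicle treated cultures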; details: S. cerevisiae cln2 rad14 strain, stronger effect = higher value
How it was run: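 Each compound was tested on cln2 rad14 yeast. Inhibition of growth was calculated against vehicle-exposed controls.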

[10] = NCI Yeast Anticancer Drug Screen. Data for the bub3 strain (AID 167); details: S. cerevisiae bub3 mutant strain, stronger effect = higher value
How it was run: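 Growth of a checkpoint-deficient yeast mutant is measured after compound exposure. Values represent inhibition relative to vehicle.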

[11] = NCI Yeast Anticancer Drug Screen. Data for the wt2 strain (AID 169);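 note: 0% = growth of vehicle-treated yeast cultures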; details: S. cerevisiae wt2 strain growth inhibition, stronger effect = higher value
How it was run: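 Inhibition of yeast growth was determined after compound treatment, normalised to controls receiving only vehicle.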

[12] = NCI Yeast Anticancer Drug Screen. Data for the mlh1 strain (AID 171);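 note: 0% = growth of vehicle-treated control cultures of the same strain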; details: S. cerevisiae mlh1 strain growth inhibition, stronger effect = higher value
How it was run: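 Vehicle-normalised growth inhibition of a repair- or checkpoint-altered yeast strain following compound treatment.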

[13] = NCI Yeast Anticancer Drug Screen. Data for the sgs1 strain (AID 173);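 note: 0% = growth of vehicle-only control cultures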; details: S. cerevisiae sgs1 mutant, stronger effect = higher value
How it was run: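 Screen format: yeast with repair or checkpoint alterations, compound exposure, growth read relative to vehicle.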

[14] = NCI Yeast Anticancer Drug Screen. Data for the mlh1 rad18 strain (AID 175); details: S. cerevisiae mlh1 rad18 strain growth inhibition, stronger effect = higher value
How it was run: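 Vehicle-treated cultures served as the reference for growth inhibition in a yeast strain carrying DNA damage repair alterations exposed to each compound.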

[15] = NCI Yeast Anticancer Drug Screen. Data for the rad18 strain (AID 177); details: S. cerevisiae rad18 mutant growth inhibition, stronger effect = higher value
How it was run: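 Test articles were incubated with altered yeast defective in DNA damage repair. Results are given as inhibition of growth versus vehicle.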

[16] = NCI Yeast Anticancer Drug Screen. Data for the rad50EPP+ strain (AID 151);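 note: 0% = growth of vehicle-treated control cultures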; details: S. cerevisiae rad50 mutant strain, stronger effect = higher value
How it was run: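 In this screen, rad50EPP+ yeast were exposed to compounds. Growth inhibition was scored against vehicle-treated controls.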

[17] = at 5.0 µM (retest, dose inferred, filed as 0.5)
[18] = at 50.0 µM (retest, dose inferred, filed as 5.0)

Measured: growth inhibition

CC[C@@]1(O)C[C@H](OC2CC(N(C)C)C(O)C(C)O2)c2c(O)c3c(c(O)c2[C@H]1OC1CC(N(C)C)C(O)C(C)O1)C(=O)c1cccc(O)c1C3=O (stereo partly drawn)
inactive: [1]; at 1.2 µM 36% | [1]; at 3.7 µM 38% | [1]; at 11.0 µM 35% | [1]; at 33.0 µM 46% | [2]; at 1.2 µM -8% | [2]; at 3.7 µM 4% | [2]; at 11.0 µM 7% | [2]; at 33.0 µM 12% | [2]; at 100.0 µM 42% | [3]; at 1.2 µM 16% | [3]; at 3.7 µM 20% | [3]; at 11.0 µM 13% | [3]; at 33.0 µM 18% | [4]; at 1.2 µM 15% | [4]; at 3.7 µM 14% | [4]; [17] 16% | [4]; at 11.0 µM 11% | [4]; at 33.0 µM 27% | [4]; [18] 65% | [5]; at 1.2 µM 10% | [5]; at 3.7 µM -1% | [5]; [17] 10% | [5]; at 11.0 µM 3% | [5]; at 33.0 µM -4% | [5]; [18] 23% | [5]; at 100.0 µM 62% | [6]; at 1.2 µM 15% | [6]; at 3.7 µM 15% | [6]; at 11.0 µM 17% | [6]; at 33.0 µM 16% | [7]; [17] 5% | [8]; at 1.2 µM 3% | [8]; at 3.7 µM 6% | [8]; at 11.0 µM 1% | [8]; at 33.0 µM 10% | [9]; [17] 8% | [10]; at 1.2 µM 8% | [10]; at 3.7 µM 12% | [10]; [17] -9% | [10]; at 11.0 µM 6% | [10]; at 33.0 µM 10% | [11]; at 1.2 µM -21% | [11]; at 3.7 µM -24% | [11]; at 11.0 µM -44% | [11]; at 33.0 µM -4% | [12]; at 1.2 µM 20% | [12]; at 3.7 µM 20% | [12]; at 11.0 µM 16% | [12]; at 33.0 µM 10% | [13]; at 1.2 µM 14% | [13]; at 3.7 µM 9% | [13]; at 11.0 µM 11% | [13]; at 33.0 µM 18% | [14]; [17] 13% | [14]; [18] 63% | [15]; at 1.2 µM 6% | [15]; at 3.7 µM 12% | [15]; at 11.0 µM 5% | [15]; at 33.0 µM 30%
active: [1]; at 100.0 µM 92% | [3]; at 100.0 µM 87% | [4]; at 50.0 µM 83.1% | [4]; at 100.0 µM 90% | [5]; at 50.0 µM 85% | [6]; at 100.0 µM 83% | [7]; [18] 89% | [7]; at 50.0 µM 88.2% | [8]; at 100.0 µM 75% | [9]; [18] 71% | [9]; at 50.0 µM 75.8% | [10]; [18] 77% | [10]; at 50.0 µM 83.4% | [10]; at 100.0 µM 84% | [11]; at 100.0 µM 94% | [12]; at 100.0 µM 88% | [13]; at 100.0 µM 89% | [14]; at 50.0 µM 85% | [15]; at 100.0 µM 88%

O=C1NC(=S)NC(=O)C1=Cc1ccc([N+](=O)[O-])o1
active: [1]; at 100.0 µM 85% | [16]; at 33.0 µM 87% | [16]; at 100.0 µM 92% | [3]; at 100.0 µM 79% | [5]; at 100.0 µM 87% | [8]; at 100.0 µM 82% | [15]; at 33.0 µM 83% | [15]; at 100.0 µM 92%
inactive: [1]; at 1.2 µM -50% | [1]; at 3.7 µM -58% | [1]; at 11.0 µM -6% | [1]; at 33.0 µM 57% | [2]; at 1.2 µM -18% | [2]; at 3.7 µM -4% | [2]; at 11.0 µM -1% | [2]; at 33.0 µM -1% | [2]; at 100.0 µM 6% | [16]; at 1.2 µM 11% | [16]; at 3.7 µM 23% | [16]; at 11.0 µM 61% | [3]; at 1.2 µM 15% | [3]; at 3.7 µM 20% | [3]; at 11.0 µM 41% | [3]; at 33.0 µM 58% | [5]; at 1.2 µM -16% | [5]; at 3.7 µM -20% | [5]; [17] -19% | [5]; at 11.0 µM -12% | [5]; at 33.0 µM 0% | [5]; [18] -4% | [5]; at 50.0 µM 3.2% | [6]; at 1.2 µM 5% | [6]; at 3.7 µM -10% | [6]; at 11.0 µM -7% | [6]; at 33.0 µM 16% | [6]; at 100.0 µM 36% | [7]; [17] 1% | [7]; [18] 36% | [7]; at 50.0 µM 48% | [8]; at 1.2 µM 9% | [8]; at 3.7 µM -1% | [8]; at 11.0 µM 5% | [8]; at 33.0 µM -9% | [9]; [17] 16% | [9]; [18] 35% | [9]; at 50.0 µM 16.7% | [10]; at 1.2 µM 11% | [10]; at 3.7 µM -9% | [10]; [17] 2% | [10]; at 11.0 µM -24% | [10]; at 33.0 µM -28% | [10]; [18] 10% | [10]; at 50.0 µM 4.45% | [10]; at 100.0 µM 53% | [11]; at 1.2 µM -20% | [11]; at 3.7 µM -12% | [11]; at 11.0 µM 2% | [11]; at 33.0 µM -8% | [11]; at 100.0 µM 64% | [13]; at 1.2 µM -11% | [13]; at 3.7 µM 2% | [13]; at 11.0 µM 10% | [13]; at 33.0 µM 32% | [13]; at 100.0 µM 54% | [14]; [17] -15% | [14]; [18] 2% | [14]; at 50.0 µM 64% | [15]; at 1.2 µM 21% | [15]; at 3.7 µM 16% | [15]; at 11.0 µM 57%

COC1CC(CC2CCC(C)C(C(C)C(=O)O)O2)OC2(OC(C)(C3CCC(C)(C4OC(C5OC(O)(CO)C(C)CC5C)CC4C)O3)CC2C)C1C (stereo not drawn)
active: [1]; at 33.0 µM 93% | [1]; at 100.0 µM 98% | [2]; at 33.0 µM 93% | [2]; at 100.0 µM 98% | [3]; at 33.0 µM 91% | [3]; at 100.0 µM 98% | [4]; at 33.0 µM 96% | [4]; [18] 95% | [4]; at 50.0 µM 84.6% | [4]; at 100.0 µM 98% | [5]; at 33.0 µM 90% | [5]; [18] 95% | [5]; at 50.0 µM 90%
inactive: [1]; at 1.2 µM 17% | [1]; at 3.7 µM -3% | [1]; at 11.0 µM 22% | [2]; at 1.2 µM -2% | [2]; at 3.7 µM -9% | [2]; at 11.0 µM 5% | [3]; at 1.2 µM 14% | [3]; at 3.7 µM -5% | [3]; at 11.0 µM 27% | [4]; at 1.2 µM 24% | [4]; at 3.7 µM 19% | [4]; [17] 36% | [4]; at 11.0 µM 34% | [5]; at 1.2 µM -2% | [5]; at 3.7 µM -7% | [5]; [17] 28% | [5]; at 11.0 µM 12%
